These results are taken from PubChem BioAssay (NCI).

Compounds without any hit were thinned out: in the full panel of roughly 83,000, 20% have a hit.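 Assay: single dose, 48 h. Readout: percent growth (0 = no net growth; negative = cell death). Active: <10.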 Values without a mark were called inactive. Active and inactive are the calls of the source.

Holding throughout (assay): NCI-60 one-dose screen, 48 h (100 = growth as untreated, 0 = no growth, -100 = all killed)
What all share (settings): 10 µM unless noted

Test [1] has as its system HCT-15 colon.
Test [2] relates to HT29 colon.
Test [3] deals with SNB-75 CNS.
The test system of test [4] is SNB-19 CNS.
Test [5] concerns U251 CNS.
The subject of test [6] is PC-3 prostate.
Test [7] deals with SK-MEL-5 melanoma.
For test [8], the system named is UACC-62 melanoma.
The test system of test [9] is LOX IMVI melanoma.
The test system of test [10] is SK-MEL-28 melanoma.
For test [11], the system named is SK-MEL-2 melanoma.
Test [12] has as its system EKVX NSCLC.
In test [13] the test system is SN12C renal.
The subject of test [14] is UO-31 renal.
Test [15] deals with TK-10 renal.
In test [16] the test system is ACHN renal.
For test [17], the system named is CAKI-1 renal.
Test [18] deals with CCRF-CEM leukemia.
The subject of test [19] is MOLT-4 leukemia.
Test [20] deals with A498 renal.

As for `COc1ccc(/C=C\c2nc3ccccc3s2)cc1OP(=O)(O)O`, the growth in test [1] is 30%; in [2] it was 104%; in test [3], -2.05% (active); in [4], 28.8%; in [5], 32.6%; in [6], 43.5%. Also, the growth in [7] is 21.8%; in test [8], 41.5%; in [9], 41.5%; in [10], 67.4%; in test [11], 22.2%; in test [12], 76.8%. Moreover, the growth is 55.4% in [13]; 51.5% in [14]; 90.3% in [15]; 56.9% in test [16]; 38.5% in test [17]; 16.8% in test [18]. The growth in test [19] was 26.3%.
In the case of `Cc1nccc2c3ccc(OCc4cn(-c5ccc(Cl)cc5)nn4)cc3n(CCCc3ccccc3)c12`, the growth is 45.7% in [1]; 11.1% in [2]; -45.1% (active) in test [3]; 63% in test [4]; 25.3% in test [5]; 16.3% in test [6]. Further, the growth is 68.3% in test [7]; -62% (active) in [8]; 0.291% (active) in [9]; -34.3% (active) in test [10]; 90.8% in test [11]; 66.3% in test [12]. For the same compound, the growth in test [13] was 6.96% (active); in [14], -87.1% (active); in test [15], -16.1% (active); in test [16], -20.4% (active); in test [20], 87.5%; in test [18], 2.43% (active). Besides, the growth in [19] was 18.2%.
In the case of `OC(c1ccccc1)c1ccccn1` (configuration not stated), the growth in [1] is 105%; in test [2], 89.3%; in test [3], 86.5%; in [4], 100%; in [5] it was 96.1%; in test [6], 89.9%. Moreover, the growth in [7] was 101%; in [8], 103%; in test [9] it was 103%; in test [10], 107%; in test [11] it was 104%; in test [12], 98.8%. For the same compound, the growth in test [13] is 99.6%; in [14] it was 93.1%; in test [15], 99.3%; in test [16] it was 108%; in test [20], 98.5%; in [18], 88.7%. Besides, the growth in [19] was 96.8%.
In the case of `COc1ccc2nc(N=Nc3c(O)ccc4ccccc34)sc2c1`, the growth was 31.4% in test [1]; 28.2% in test [2]; 49.4% in test [3]; 31.8% in test [4]; 23.1% in test [5]; 49.1% in [6]. For the same compound, the growth in [7] is 4.14% (active); in test [8], 7.36% (active); in test [9] it was 12.8%; in [10], 35.5%; in [11] it was 59.3%; in [12], 17.8%. The growth in test [13] was 50.4%; in [14] it was 20.7%; in test [15] it was 69.1%; in [16] it was 17.2%; in test [20], 79%; in test [18], 31.3%. Further, the growth in [19] was 19.9%.
In the case of `C=C1C(=O)O[C@H]2[C@H]1CC/C(COC(=O)NCCc1c[nH]c3ccc(Cl)cc13)=C\CC[C@@]1(C)O[C@@H]21`, the growth in test [1] was -66.6% (active); in test [2], -73.6% (active); in [3], -54.6% (active); in test [4], 32.4%; in test [5] it was -41.4% (active); in test [6] it was 1.04% (active). The growth in test [7] is -15.2% (active); in [8], -51.7% (active); in test [9], -82.4% (active); in test [10], -71.9% (active); in test [11], -3.3% (active); in test [12], -85.8% (active). The growth in [13] was -70.1% (active); in [14], -99.7% (active); in [15] it was -97.2% (active); in test [16] it was -100% (active); in [17], -100% (active); in test [18], -18.3% (active). Also, the growth in [19] is -6.88% (active).
As to `COc1ccc2c(Nc3ccc(NS(C)(=O)=O)cc3)c3ccccc3nc2c1`, the growth was 1.84% (active) in [1]; -45.4% (active) in test [2]; -15.8% (active) in test [3]; 13.2% in test [4]; 4.96% (active) in [5]; 6.89% (active) in test [6]. The growth in [7] is -94.6% (active); in test [8] it was -65.4% (active); in test [9] it was -5.18% (active); in test [10] it was -13.5% (active); in test [11], -70.4% (active); in [12] it was 6.78% (active). The growth in test [13] was 10.3%; in test [14] it was -41.5% (active); in test [15], 9.37% (active); in [16], -3.55% (active); in test [17], -22.6% (active); in [18], 11%. Also, the growth in test [19] was 2.19% (active).
Regarding `Nc1cc(N)c2cccnc2c1O`, the growth was 83.7% in test [1]; 87.4% in test [2]; 104% in test [3]; 64.2% in test [4]; 68.3% in test [5]; 80.7% in test [6]. In addition, the growth in [7] was 62.9%; in test [8] it was 43%; in test [9] it was 42.3%; in [10] it was 73.6%; in test [11], 98.2%; in [12] it was 83.2%. Moreover, the growth in test [13] was 55.5%; in [14] it was 56.5%; in [15], 86%; in test [16], 54.3%; in test [17] it was 35.3%; in test [18], 2.91% (active). Moreover, the growth in [19] is 5.9% (active).
Turning to `CCCCCN1C=C/C(=C\C(=O)N(C)c2ccc(Br)cc2)c2ccccc21`, the growth in [1] was 102%; in [2], 91.6%; in test [3] it was 91.6%; in [4], 99.6%; in [5], 92.4%; in test [6] it was 97.3%. The growth in test [7] was 97.9%; in [8] it was 93.7%; in [9], 87.6%; in test [10], 105%; in test [11], 109%; in test [12], 84.8%. Further, the growth is 97.6% in test [13]; 77.6% in [14]; 102% in test [15]; 113% in [16]; 86.7% in [17]; 97.9% in [18]. In [19], the growth is 85%.
